Data reported in PubChem BioAssay AID504908 (NMMLSC, 2011).
Where “and” joins values, the source holds several entries; their conditions need not be identical. Equal values may be shown once. The campaign covered roughly 1,300 compounds. About 25 (2%) were called active.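 Rule for the calls: active = inhibition above a set limit, roughly 3 SD of non-fluorescent compound noise (cut at about 38% in these data); inactive = inhibition at or below that limit.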 Only a sample is shown.

Target: AP-2 complex subunit beta (Homo sapiens) (UniProt P63010)
Assay: inhibitors of arrestin peptide binding to AP2, confirmation, biochemical, cherry pick 1, flow cytometry beads (AID 504908);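 note: loss of bead fluorescence from 50 nM FITC arrestin peptide bound to appendage; 0% = negative control wells and 100% = excess unlabelled arrestin peptide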
Conditions: GST-AP2 beads, FITC arrestin peptide binding, at 10 µM, stronger effect = higher value, GST-fused beta2-adaptin appendage, R879A mutant

Sequence of AP-2 complex subunit beta (Homo sapiens) (P63010 whole entry, looked up, one chain of several): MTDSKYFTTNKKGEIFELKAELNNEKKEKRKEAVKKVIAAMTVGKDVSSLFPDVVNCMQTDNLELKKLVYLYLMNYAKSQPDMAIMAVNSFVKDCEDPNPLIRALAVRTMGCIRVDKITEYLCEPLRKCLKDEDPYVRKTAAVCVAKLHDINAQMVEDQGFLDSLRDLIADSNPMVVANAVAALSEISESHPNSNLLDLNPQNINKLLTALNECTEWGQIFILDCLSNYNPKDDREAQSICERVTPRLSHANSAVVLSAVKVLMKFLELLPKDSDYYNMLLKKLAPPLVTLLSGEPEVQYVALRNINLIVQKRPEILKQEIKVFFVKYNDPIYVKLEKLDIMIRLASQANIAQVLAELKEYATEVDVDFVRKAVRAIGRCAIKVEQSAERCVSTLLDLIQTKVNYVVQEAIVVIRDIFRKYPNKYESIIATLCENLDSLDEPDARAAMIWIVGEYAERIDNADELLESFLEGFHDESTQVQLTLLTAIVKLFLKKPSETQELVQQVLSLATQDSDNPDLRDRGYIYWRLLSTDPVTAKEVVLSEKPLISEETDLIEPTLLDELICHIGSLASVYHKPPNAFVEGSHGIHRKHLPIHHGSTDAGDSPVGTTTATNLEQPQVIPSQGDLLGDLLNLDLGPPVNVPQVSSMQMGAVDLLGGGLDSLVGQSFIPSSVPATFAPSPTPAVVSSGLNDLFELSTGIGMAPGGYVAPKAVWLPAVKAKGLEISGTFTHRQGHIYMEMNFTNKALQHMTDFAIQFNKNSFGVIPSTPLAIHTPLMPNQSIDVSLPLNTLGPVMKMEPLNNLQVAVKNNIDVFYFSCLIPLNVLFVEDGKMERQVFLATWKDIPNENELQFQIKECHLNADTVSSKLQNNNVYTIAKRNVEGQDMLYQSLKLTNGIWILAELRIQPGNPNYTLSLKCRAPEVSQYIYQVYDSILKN

Row | SMILES | inhibition
1 | CN(C(=O)COC(=O)c1cc(=O)[nH]c2ccccc12)C1CCCCC1 | -1.7% (inactive)
2 | Cc1ccc(CN2C(=O)CCC2C(=O)NCCCN2CCCCC2C)cc1 (centres undefined) | 10.8% (inactive)
3 | CC(NC(=O)c1cc2cc(Cl)ccc2oc1=N)c1ccccc1 (centres undefined) | -6.34% (inactive)
4 | COC(=O)c1cc(NC(=O)c2nn(C)c(=O)c3ccccc23)cc(C(=O)OC)c1 | -5.22% (inactive)
5 | COc1ccc(CCNc2ncnc3c2nnn3Cc2ccccc2)cc1 | -10.5% (inactive)
6 | CCn1c(=O)n(CC)c2cc(N3CCCC3)c(NC(=O)c3ccccc3Br)cc21 | -0.2% (inactive)
7 | CC(NCCc1ccc(S(N)(=O)=O)cc1)C(=O)NCc1ccccc1 (centres undefined) | 5.93% (inactive)
8 | O=C(C1CCCO1)N1CCN(S(=O)(=O)c2ccc(Br)cc2)CC1 (centres undefined) | -1.61% (inactive)
9 | Cc1ccc(CNC(=O)C2CC(=O)N(C3CCCCCCC3)C2)cc1 (centres undefined) | -8.23% (inactive)
10 | Cc1ccc(S(=O)(=O)N2CCCCC2)cc1NC(=O)c1cccnc1 | -9.09% (inactive)
11 | NC(=O)C1CCN(C(=O)CC2C(=O)NCCN2Cc2cccc(Oc3ccccc3)c2)CC1 (centres undefined) | 0.55% (inactive)
12 | CCCc1ccc(-c2csc(NC(=O)Cc3cccs3)n2)cc1 | 8.55% (inactive)
13 | Cc1cccc(Nc2ccccc2C(=O)NCc2ccco2)c1C | 6.33% (inactive)
14 | Cc1ccc(S(=O)(=O)N2CCN(C(=O)c3ccccc3-c3nc4ccccc4s3)CC2)c(C)c1 | 15.9% (inactive)
15 | COc1cc2c(cc1NC(=O)COC(=O)/C=C/c1ccccc1)oc1ccccc12 | -9.67% (inactive)
16 | Cc1ccc(Nc2ccc(C(N)=O)cc2[N+](=O)[O-])cc1 | -3.07% (inactive)
17 | CC(C)C[C@H](NC(=O)N1CCn2c1nc1ccccc12)C(=O)NC1CC1 | 9.68% (inactive)
18 | Cc1ccc(C)c(NC(=S)NNC(=S)Nc2ccc(C(C)C)cc2)c1 | -5% (inactive)
19 | Cc1cccc(C)c1NC(=O)C(Cl)C(=O)c1ccccc1 (centres undefined) | 8.36% (inactive)
20 | CC(C)c1nnc(NC(=O)CCC(=O)N2CCN(c3cccc(Cl)c3)CC2)s1 | 1.25% (inactive)
21 | Cc1cccc(NC(=S)NC(=O)c2ccc(Br)o2)c1 | -4.95% (inactive)
22 | CC(=O)NCCNC(=O)c1cc(-c2cccc3ccccc23)nc2ccccc12 | -1.13% (inactive)
23 | CCOC(=O)N1CCN(C(=O)CNC(=O)Cc2ccc(Cl)cc2)CC1 | -12.2% (inactive)
24 | Brc1ccccc1C1Nc2cccc3cccc(c23)N1 | 14.3% (inactive)
25 | O=C(NCc1ccco1)c1ccc(CS(=O)(=O)Cc2ccc(F)cc2)o1 | 3.68% (inactive)
26 | CCOc1ccc(C(=O)NC2CCN(CC(=O)NCc3cccs3)CC2)cc1 | -3.4% (inactive)
27 | Cc1ccc(S(=O)(=O)/N=C(/Nc2ccccn2)c2ccc(Cl)cc2)cc1 | 13.7% (inactive)

Row | SMILES | inhibition
28 | CC(Oc1ccccc1)C(=O)NN1Cc2ccccc2C1=N (centres undefined) | -3.2% (inactive)
29 | Cn1c(=O)c([N+](=O)[O-])c(Oc2ccccc2)c2ccccc21 | 2.7% (inactive)
30 | CCC(C(=O)OC)n1cnc2c(oc3ccccc32)c1=O (centres undefined) | -3.46% (inactive)
31 | CN(C)c1ccc(NC(=O)c2ccncc2)c2ccccc12 | -3.42% (inactive)
32 | COc1ccc(/C=C2\SC(=S)N(CCC(=O)Nc3ccccn3)C2=O)cc1OC | 17.1% (inactive)
33 | CCC(=O)Nc1nc2ccccc2n1Cc1ccccc1C | -4.23% (inactive)
34 | O=C(NCC1(N2CCCCC2)CCCCC1)c1cccc(S(=O)(=O)Nc2ccccc2Cl)c1 | -1.26% (inactive)
35 | COC(=O)C1CC2=C(CC(C)(C)CC2=O)N(c2ccccc2)C1=O (centres undefined) | -13.1% (inactive)
36 | CN1C(=O)/C(=C/c2ccco2)SC1=Nc1cccc(C(=O)O)c1 | 9.02% (inactive)
37 | Cc1cc(C(=O)Nc2ccc(C)c(S(=O)(=O)N3CCOCC3)c2)c2ccccc2n1 | 7.91% (inactive)
38 | COc1cccc(-n2c(SCC(=O)c3c[nH]c4ccccc34)nc3ccccc3c2=O)c1 | 11.3% (inactive)
39 | Cc1cc(C)cc(Oc2nc3c(C)cccn3c(=O)c2/C=C(\C#N)C(=O)NC2CCS(=O)(=O)C2)c1 (centres undefined) | 7.24% (inactive)
40 | Cc1ccc(C2(C)NC(=O)N(CC(=O)Nc3ccccc3C(=O)N3CCCCC3)C2=O)cc1 (centres undefined) | 0.91% (inactive)
41 | Cc1cc(C(=O)OCC(=O)c2c(N)n(C)c(=O)n(C)c2=O)c(C)o1 | -0.6% (inactive) and 1.98% (inactive)
42 | NS(=O)(=O)c1ccc2nc(NC(=O)C3=COCCO3)sc2c1 | 3.87% (inactive)
43 | C/C(=N\Nc1ccc([N+](=O)[O-])cc1)c1ccc(-n2nncc2C(C)(C)C)cc1 | -0.82% (inactive)
44 | COc1cc2c(cc1OC)CN(C(=O)c1cc(=O)c3ccccc3o1)CC2 | -9.22% (inactive)
45 | Cc1ccc(OCCCCc2c(C)n[nH]c2C)cc1 | 4.8% (inactive)
46 | COCCNC(=O)Nc1ccc2nc(-c3ccco3)c(-c3ccco3)nc2c1 | 34% (inactive)
47 | Cc1ccc(OCCCC(=O)Nc2ccc3c(c2)OCCO3)cc1 | -5.58% (inactive)
48 | Cc1ccc(Cl)cc1-c1ccc(/C=N/n2cnnc2)o1 | -9.15% (inactive)
49 | CC(C)(C)c1ccc(C(=O)NCCn2c(N)c(C#N)c3nc4ccccc4nc32)cc1 | 6.81% (inactive)
50 | Cn1c(=O)c2c(nc(N/N=C/c3cccs3)n2Cc2ccc(Br)cc2)n(C)c1=O | 1.14% (inactive)
51 | CC(CN1CCCCC1)OC(=O)c1ccccc1Cl (centres undefined) | 7.67% (inactive)
52 | CCOc1ccc(-c2nnc(-c3ccco3)o2)cc1 | 11.9% (inactive)
53 | O=c1[nH]c2ccccc2n2c(-c3ccccc3)nnc12 | 20.4% (inactive)
54 | O=C(c1ccc(S(=O)(=O)NCc2ccco2)cc1)N1CCN(c2ccccc2)CC1 | 1.61% (inactive)
